Measurements: PubChem BioAssay (NCI)
The panel holds about 79,000 compounds, 15% with a hit somewhere; the sample as a whole holds those more often. A number with no mark means an inactive call. Active and inactive are the calls of the source. No stated cut-off is given here; in the data, active means growth inhibition above about 70%; inactive means the rest.

experiment: NCI Yeast Anticancer Drug Screen. Data for the rad50 strain (AID 155);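 further: 0% = growth of vehicle-only cultures of the same strain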; details: S. cerevisiae rad50 strain growth inhibition; at 50.0 µM (retest, dose inferred, filed as 5.0); active compounds read high
Procedure, shortened: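 DNA repair mutant yeast, compound exposure, growth read-out; inhibition is taken relative to vehicle.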

| Structure (SMILES) | growth inhibition |
| --- | --- |
| Oc1c(Br)cc(Cl)cc1Br | 98% (active) |
| COc1ccc(C2Oc3ccc(Cl)cc3C=C2[N+](=O)[O-])cc1OC (stereo not given) | 97% (active) |
| COC(=O)C(=O)CC(=O)c1cccc(Cl)c1 | 99% (active) |
| O/N=C(/C[N+]12CN3CN(CN(C3)C1)C2)c1ccc(I)cc1 | 20% |
| COc1cc(CCN=Cc2cc(Cl)cc(Cl)c2O)c([N+](=O)[O-])cc1OC | 74% (active) |
| COc1ccc2c(c1OC)C1=C(C2=O)c2cc3c(cc2CCN1)OCO3 | 76% (active) |
| CC(C)(C)[Si](C)(C)OCC1OC(n2cc(I)c(N)nc2=O)C(O[Si](C)(C)C(C)(C)C)C1O[Si](C)(C)C(C)(C)C (stereo not given) | 97% (active) |
| O=S(=O)(Nc1ccccn1)c1ccc(NCc2c3ccccc3nc3cc(Cl)ccc23)cc1 | 65% |
| OCc1ccc2c(c1)CC1(C2)Cc2cc3c(cc2C1O)CCC3 (stereo not given) | 41% |
| COc1cc(C(c2cc3c(cc2O)OCO3)N2CCOCC2)ccc1O (stereo not given) | 25% |
| CCCCCCCCCCCCCCSC(=N)N | 95% (active) |
| Cc1ccccc1NC(=S)Nc1ccccc1O | 81% (active) |
| c1cc2cc(Cc3ccc4[nH]ccc4c3)ccc2[nH]1 | 26% |
| N=C(N)c1ccc(-c2ccc(-c3ccc(C(=N)N)cc3)o2)cc1 | 88% (active) |
| O=c1oc2c/c(=C\c3ccccc3)c(=O)c3cccc1c3-2 | 97% (active) |
| CCCCCCCC(=O)/C=C/c1ccc(C)cc1 | -136% |
| COc1ccc(CCC2(C)OCCC(C)O2)cc1 (stereo not given) | 92% (active) |
| O=C(O)C(SC1=NNC2(C(=O)N1)c1ccccc1-c1ccccc12)SC1=NNC2(C(=O)N1)c1ccccc1-c1ccccc12 | 96% (active) |
| CC1(C)NNC(=S)NN1 | 12% |
| O=C([O-])c1ccccc1[I+]c1ccc(C2CCCCC2)cc1 | 45% |

| Structure (SMILES) | growth inhibition |
| --- | --- |
| ClC1=C(Cl)C(Cl)(C(Cl)(Cl)Cl)C(Cl)=C1Cl | 98% (active) |
| Cn1nc(N)c2cccnc21 | 19% |
| CC(C)(C)c1ccc(-n2c3nc(=O)n(-c4ccccc4C(F)(F)F)c(=O)c-3cc3ccccc32)cc1 | 96% (active) |
| C/C(=N\Nc1ccccn1)c1ccccn1 | 98% (active) |
| COc1ccc2c(C)cc(N/N=C(\C)c3ccccn3)nc2c1 | 57% |
| CC([NH-])C(=O)O.[Cu+2].[NH-]C(Cc1cnc[nH]1)C(=O)O (stereo not given) | 7% |
| COc1ccc(C)cc1NC(=O)ON=C1CCCCC1 | 83% (active) |
| Oc1c(N(Cc2ccccc2)Cc2ccccc2)ccc2cccnc12 | 96% (active) |
| Cc1ccc2[nH]c3cc4ccncc4cc3c2c1 | 95% (active) |
| Cc1ccc2nn(-c3ccc(O)cc3)nc2c1 | 45% |
| Oc1ccc2c(ccc3ccccc32)c1 | 98% (active) |
| ClCc1ccc2ccc3ccc(CCl)nc3c2n1 | 81% (active) |
| CC(=O)c1c(O)c2ccc(Cl)cc2[nH]c1=O | 90% (active) |
| O=C(c1ccc(Cl)cc1)c1ccc(OCCCOc2ccc(C(=O)c3ccc(Cl)cc3)cc2)cc1 | -32% |
| C=C1CC2(C[C@@H](c3ccccc3)O[C@@H](c3ccccc3)C2)OC1=O (stereo not given in full) | 97% (active) |
| O=C(N=Nc1c(O)[nH]c2ccccc12)C(O)(c1ccccc1)c1ccccc1 | 32% |
| C/C(=N\O)c1ccc2c3c(ccc([N+](=O)[O-])c13)CC2 | 9% |
| N#CS/C(Cl)=C(/C(Cl)=C(Cl)Cl)[N+](=O)[O-] | 99% (active) |
| N#C/C(=C1C=C/C(=N/O)C=C/1Cl)c1ccccc1 | -7% |
| O=C1/C(=C/c2ccc(Cl)c(Cl)c2)CN(C(=O)CCN2CCOCC2)C/C1=C\c1ccc(Cl)c(Cl)c1 | 86% (active) |
